For 40 compounds, Potency results are on record in PubChem BioAssay (Tox21).

Results filed as inconclusive are left out. Entries that show only a call come without a potency. Active and inactive are the calls of the source. The call rests on the fitted dose curve.

The nature of the assay: qHTS assay to identify small molecule agonists of the hypoxia (HIF-1) signaling pathway - cell viability counter screen (AID 1224844). Further: nearly all actives have a fitted effect of over 50% in size. Conditions: HRE-bla ME-180 viability, CellTiter-Glo luminescence, 17 h; series mostly up to 76.8 µM. From the text: National Center for Advancing Translational Sciences [NCATS]
NIH Chemical Genomics Center [NCGC]
U.S. Environmental Protection Agency [EPA]
National Institutes of Environmental Health Sciences [NIEHS]
National Toxicology Program [NTP]
U.S. Food and Drug Administration [FDA]
Hypoxia-inducible factor-1 (HIF-1) is the major hypoxia-regulated transcription factor that controls cellular responses to low oxygen concentration. HIF-1 is composed of two subunits: hypoxia responsive HIF-1-alpha and constitutively expressed HIF-1-beta, which is also known as aryl hydrocarbon receptor nuclear translocator. During hypoxic conditions, HIF-1-alpha heterodimerizes with HIF-1-beta and translocates into the nucleus where the HIF-1 complex binds to the hypoxia-response element (HRE) and activates expression of target genes such as VEGF (vascular endothelial growth factor). The HIF-1 pathway is essential to normal growth and development, and is involved in the pathophysiology of cancer, inflammation, and ischemia.
Using a beta-lactamase reporter-gene under control of the hypoxia response element, a cell-based assay [CellSensor(TM) HRE-bla ME-180 from Life Technologies, Carlsbad, CA] was used to measure hypoxia-induced signaling. Tox21 10K library compounds were measured for their ability to induce the reporter gene activity. The cytotoxicity of the Tox21 compound library against HRE-bla ME-180 cell line was tested in parallel by measuring cell viability using CellTiter-Glo assay (Promega, Madison, WI) in the same assay wells.
Tox21 Assay Protocol Summary:
HRE-bla ME-180 cells were dispensed at 2,000 cells per well in 6 uL of assay medium containing 0.5% dialyzed FBS into black wall/clear-bottom 1536-well plates using a Multidrop Combi (Thermo Scientific, Waltham, MA) dispenser. After the assay plates were incubated at 37C and 5% CO2 for 5 hrs, 23 nL of compounds dissolved in DMSO, positive controls or DMSO only was transferred to each well of the assay plate using a Pintool station (Kalypsys, San Diego, CA). The assay plates were incubated at 37C and 5% CO2 for 17 hrs. One uL of LiveBLAzerTM B/G FRET substrate (CCF4-AM) (Life Technologies) was added to each well using a Flying Reagent Dispenser (FRD, Aurora Discovery, San Diego, CA). After 2 hr incubation at room temperature, fluorescence intensity (405 nm excitation, 460 nm and 530 nm emissions) was measured using an Envision plate reader (PerkinElmer, Shelton, CT). For cytotoxicity, 4 ul/well of CellTiter-Glo reagent was added into the assay plates using an FRD. After 30 min incubation at room temperature, the luminescence intensity was measured using a ViewLux plate reader (PerkinElmer).
A general note: In qHTS, concentration-response curves come from the screen itself.
For `Cc1cccc(N)c1C`, the Potency result is “inactive”.
With `N#CN=C(N)N` the entry was “inactive”.
`OCC(O)CCl` (stereo not given): the Potency entry is “inactive”.
For `Nc1cccc(Cl)c1`, the Potency entry was “inactive”.
With `NNc1ccccc1` the entry was “inactive”; with `Nc1ccc([As](=O)(O)O)cc1`, “inactive”; with `C=C(C)C(=O)OCC(CC)CCCC` (stereo not given), “inactive”.
In the case of `Cc1cc(O)ccc1Cl` it was “inactive”.
In the case of `c1ccc2c(c1)CCCC2` it was “inactive”; in that of `ClCCOCCCl`, “inactive”.
On to `CCOP(=S)(OCC)Oc1cc(C)nc(C(C)C)n1`, for which the Potency result is “inactive”.
In the case of `CC(=O)C1CCOC1=O` (stereo not given), the Potency result was “inactive”.
With `OC[C@@H](O)[C@H]1O[C@@H]2O[C@H](C(Cl)(Cl)Cl)O[C@@H]2[C@H]1O` the entry was “inactive”; with `ClC(Cl)c1ccccc1`, “inactive”.
With `O=[N+]([O-])c1ccc(Cl)c(Cl)c1` the entry was “inactive”; with `COS(=O)(=O)OC`, “inactive”; with `OCCCCO`, “inactive”.
With `C[C@H]1C(=O)O[C@@H]2CCN3CC=C(COC(=O)[C@](C)(O)[C@]1(C)O)[C@H]23` the entry was “inactive”; with `CNCC(O)c1ccc(O)cc1` (stereo not given), “inactive”.
With `CNC(=O)O/N=C/C(C)(C)S(C)(=O)=O`, the Potency result is “inactive”.
In the case of `Cc1cccc(C)c1N` it was “inactive”; in that of `CC(C)CCCCCCOC(=O)c1ccccc1C(=O)OCCCCCCC(C)C`, “inactive”; in that of `C=CC(=O)OCC(CC)CCCC` (stereo not given), “inactive”.
For `COc1cc(-c2ccc(N)c(OC)c2)ccc1N`, the Potency result was “inactive”.
With `O=C(O)COc1ccccc1` the entry was “inactive”.
With `Cc1ccc(O)c(C)c1`, the Potency entry is “inactive”.
With `Oc1ccc(Cl)cc1` the entry was “inactive”; with `CN(C)C(=O)C(c1ccccc1)c1ccccc1`, “inactive”.
With `CCOC(=O)CC(SP(=O)(OC)OC)C(=O)OCC` (stereo not given) the entry was “inactive”.
In the case of `C=CCN=C=S` it was “inactive”; in that of `O=C(O)C1C(C(=O)O)C2(Cl)C(Cl)=C(Cl)C1(Cl)C2(Cl)Cl` (stereo not given), “inactive”.
For the compound `CCNc1nc(Cl)nc(NC(C)C)n1`, the Potency result was “inactive”.
With `Nc1cc(Cl)cc(Cl)c1` the entry was “inactive”.
In the case of `[N-]=[N+]=CC(=O)OC[C@H](N)C(=O)O` it was “inactive”; in that of `CN(C)C(=O)Nc1cccc(C(F)(F)F)c1`, “inactive”.
With `CCOP(=S)(OCC)Oc1ccc([N+](=O)[O-])cc1` the entry was “inactive”; with `Cc1ccccc1N`, “inactive”.
Turning to `CNC(=O)Oc1cccc2ccccc12`, the Potency entry is “inactive”.
Turning to `COP(=S)(OC)SCN1C(=O)c2ccccc2C1=O`, the Potency result is “inactive”.
In the case of `COc1nc(NC(C)C)nc(NC(C)C)n1` it was “inactive”.
